Results published in PubChem BioAssay (NCI).
Compounds without any hit were thinned out: in the full panel of roughly 83,000, 20% have a hit.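 Percent growth is the endpoint: 0 to 100 indicates growth inhibition (40 means 60% inhibition), 0 means no net growth, and negative values indicate cell death.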 Unmarked numbers belong to inactive results. Calls of active or inactive are those of the source. How the source made its calls: active means growth percent below 10; inactive means the rest.

Legend:
Experiment in all cases: NCI-60 one-dose screen, 48 h (100 = growth as untreated, 0 = no growth, -100 = all killed)
Conditions in all cases: 10 µM unless noted
[1] = tested on: BT-549 breast
[2] = tested on: MDA-MB-435 melanoma
[3] = tested on: SW-620 colon
[4] = tested on: MCF7 breast
[5] = tested on: HCT-116 colon
[6] = tested on: HCC-2998 colon
[7] = tested on: KM12 colon

Row | Compound | growth [1] | growth [2] | growth [3] | growth [4] | growth [5] | growth [6] | growth [7]
1 | COc1cccc2c1C(=O)c1c(O)c3c(c(O)c1C2=O)C[C@@](O)(/C(C)=N/NC(=O)c1cccc([N+](=O)[O-])c1)C[C@@H]3OC1CC(N)C(O)C(C)O1 (stereo partly drawn) | -14.9% (active) | -34.3% (active) | -43.5% (active) | -8.97% (active) | -53.8% (active) | -58.2% (active) | -39.2% (active)
2 | Cn1cc(-c2nc(-c3c[nH]c4ncc(F)cc34)cs2)c2cccnc21 | 108% | 98.2% | 104% | 77.9% | 101% | 81.6% | 99.3%
3 | Cc1ccc(NC(=O)CSc2nnc3n(Cc4ccccc4)c(=O)c4c(C)c(C(N)=O)sc4n23)cc1 | 74.3% | 31.5% | 53.7% | 44.8% | 9.8% (active) | 34.3% | 51.2%
4 | CC(=O)c1cc(C(=O)c2ccc3c(c2)Sc2ccccc2N3)c2c(C)cc(C)cn12 | 28.5% | -22.1% (active) | 20.8% | 15.1% | 3.76% (active) | 18% | 11.1%
5 | CC[N+](CC)(CCOCCOCC[N+](CC)(CC)Cc1ccc([N+](=O)[O-])cc1)Cc1ccc([N+](=O)[O-])cc1 | 107% | 104% | 101% | 104% | 97.8% | 98.1% | 101%
6 | O=c1c(O)cccn1CCCNCCCN(CCCn1cccc(O)c1=O)CCCn1cccc(O)c1=O | 113% | 104% | 99.1% | 104% | 108% | 101% | 106%
7 | Clc1cc(Cl)c(OCC#CI)cc1Cl | 135% | 55.5% | -65.9% (active) | 9.27% (active) | -71.6% (active) | 109% | 82.1%
8 | Cc1c(C(N)=O)sc2c1c(=O)n(Cc1ccccc1)c1nnc(S(=O)(=O)CC(=O)Nc3ccc(Cl)cc3)n21 | 75.7% | 46.2% | 39.6% | 73.5% | 15% | 26% | 55%
9 | O=C(Nc1cccc(-n2cc(-c3ccncc3)c(-c3ccc(O)c(Cl)c3)n2)c1)Nc1ccc(Cl)c(C(F)(F)F)c1 | -12.6% (active) | -61.6% (active) | 8.96% (active) | -7.24% (active) | -8.62% (active) | 14.7% | -25.2% (active)
10 | O=C(Nc1ccccc1Cl)c1cnc2ccc(C3CCNCC3)cn12 | 97.8% | 86% | 96.6% | 83.6% | 58.2% | 123% | 110%
11 | COc1cc(/C=C/C(=O)N2CCN(C(=O)/C=C/c3ccccc3)CC2)cc(OC)c1OC | 104% | 111% | 109% | 110% | 105% | 102% | 118%
12 | OC(c1cc(C(F)(F)F)nc2c(C(F)(F)F)cccc12)C1CCCCN1 (stereo not drawn) | 67.6% | 61.5% | 72.9% | 21.8% | 44.7% | 20.1% | 32.7%
13 | CC(=O)Oc1c(C)c(OC(C)=O)c2c(c1C(C)=O)OC1CC(=O)C(C(C)=O)=C(O)C21C (stereo not drawn) | 90.4% | 105% | 105% | 97% | 100% | 102% | 105%
14 | Cc1nc2c(O)cccc2cc1CO | 149% | 109% | 108% | 96.8% | 107% | 103% | 113%
15 | CCCCCCCCCCCCCCCCCC1=NC(C)(C)CN1CCO | 58.9% | -60.1% (active) | -60.4% (active) | -59.5% (active) | -67% (active) | -87.6% (active) | -76.3% (active)
16 | ClC1=C(Cl)C(Cl)=C(Cl)C1=Cc1ccc(Cl)cc1 | -38.9% (active) | -42.3% (active) | -83.9% (active) | 25% | -84.1% (active) | 30.9% | -69.6% (active)
17 | CCOC(=O)c1c2c(c(C)n1Cc1ccccc1)-c1nc(N)ncc1CC2 | 162% | 136% | 104% | 106% | 90.7% | 97.4% | 100%
18 | COc1ccc(Nc2nccc(N3CCN(c4c5ccc(Cl)cc5nc5ccc(OC)cc45)CC3)n2)cc1 | 90.5% | 55.8% | 60.1% | 37.6% | 24% | 93.9% | 73.9%
19 | O=C(c1ccccc1)c1ccccc1Cl | 85.8% | 102% | 106% | 107% | 101% | 117% | 96%
20 | Cc1nn(-c2ccccc2)c2nc3c(nc12)C(=O)CCC3 | 90.9% | 98.1% | 105% | 84.9% | 91.6% | 92% | 87.1%
21 | CCn1c2c(c3ccccc31)SC1c3cccn3CCN1C2=S (stereo not drawn) | 140% | 91.5% | 95.2% | 53.8% | 98.2% | 99.6% | 96.4%
22 | CN(C)CCCN1c2nc3ccccc3cc2Sc2cc3ccccc3nc21 | -100% (active) | -67% (active) | -93.5% (active) | -97.9% (active) | -62.8% (active) | -71.3% (active) | -72.4% (active)
23 | COc1cc(-c2cc(C(=O)Nc3nc4ccccc4s3)nc3cc(-c4ccccc4)nn23)cc(OC)c1OC | 59.6% | 31% | 55.7% | 72.9% | 57.8% | 85.6% | 45.3%
24 | COc1cc2c(c(OC)c1OC)CCc1cnoc1-2 | 101% | 103% | 114% | 104% | 176% | 90.1% | 106%
